Several values for one entry are separate records, joined by “and”; a condition that tells them apart may be missing. Equal entries are not always repeated. Activity calls are given as the source filed them.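 How the source made its calls, unless noted: active means inhibition at or above 50% relative to wild type and mutant plate controls; inactive means inhibition below 50%.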
How the values were obtained:
[1] = inhibitors of TNFa-induced NFkB p65 translocation, primary screen, imaging, HUVEC, MLSMR starter and 10KST1 sets (AID 438;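 active means inhibition above 20% together with a positive visual image hit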;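 further: compound added about 3h40 before a 20 min TNFalpha stimulation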;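 on inhibition: signal is the nuclear over cytoplasmic p65 intensity ratio per well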); details: HUVEC TNFa-induced p65 nuclear translocation; cell count: measured here: nuclei count (cytotoxicity indicator), at 2.08 µM unless noted; inhibition: at 2 µM, stronger effect = higher value unless noted
[2] = inhibitors of mutant huntingtin aggregation, primary screen, imaging, exon1htt(103Q)mCFP cells, high-content imaging (AID 483;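 active means visual image review flags a hit and inhibition of aggregation exceeds 20%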;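 further: compound exposure lasted 3 days before fixation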;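 on nuclei count: percent of the per-plate median nuclei count of sample wells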); details: exon1htt(103Q)mCFP cell line, aggregate imaging, at 2 µM; inhibition of aggregation: stronger effect = higher value; nuclei count: measured here: cell count, toxicity
[3] = inhibitors of E-selectin induction by TNFa, primary screen, imaging, HUVEC, immunofluorescence, MLSMR starter and 10KST1 sets (AID 487;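 active means visually confirmed hit in the image check and inhibition above 20%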;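 on inhibition: signal is fraction of cell area covered by stained E-selectin grains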;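 on nuclei count: 100% = median nuclei count of all wells on the same plate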); details: HUVEC TNFalpha-induced E-selectin immunofluorescence imaging, at 2 µM; inhibition: stronger effect = higher value; nuclei count: measured here: cell number, toxicity
[4] = DUSP6 inhibitors restoring Erk phosphorylation by chemical complementation, primary imaging in DUSP6-transfected HeLa (AID 609;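 active means compounds giving at least 50% inhibition in the cell-based MKP-3 phosphatase rescue imaging test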;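 on inhibition: phospho-Erk level distribution per well compared with pooled transfected vehicle control wells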); details: HeLa MKP-3 transfected, phospho-Erk imaging KS statistic, at 10 µM
[5] = biological target: Dual specificity protein phosphatase 6 (Homo sapiens) (UniProt Q16828); test: as above; details: HeLa MKP-3 transfected, phospho-Erk imaging KS statistic, at 10 µM, stronger effect = higher value
[6] = biological target: Voltage-gated potassium channel subunit beta-2 (Rattus norvegicus) (UniProt P62483); test: KvBeta enzyme negative modulators, primary screen, biochemical, NADPH fluorescence (AID 622;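 active means fluorescence slope higher than the sample average by over 3 SD, cut at about -0.22 in these data, passing the limit was not always enough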;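 further: slope of raw intensity against log time taken from 70 to 1610 s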); details: recombinant KvBeta, 4-cyanobenzaldehyde reduction, at 10 µM, stronger effect = higher value
[7] = biological target: Voltage-gated potassium channel subunit beta-2 (Rattus norvegicus) (UniProt P62483); test: KvBeta positive modulators, primary screen, biochemical, NADPH fluorescence (AID 623;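 active means NADPH fluorescence slope more negative than the mean of all samples by about 3 SD, 99.7% confidence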;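 further: fluorescence intensity change per second fitted from 20 to 320 s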); details: Recombinant KvBeta, NADPH fluorescence decrease slope, 10 min; at 10 µM; stronger effect = lower value
[8] = biological target: Alpha-2C adrenergic receptor (Homo sapiens) (UniProt P18825); test: modulators of alpha2C/GIRK thallium flux, primary screen, cell-based, HEK293 alpha2C/GIRK1/2 (AID 624;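 active means fluorescence slope after compound addition differing from the mean of all screened samples at 99.7% confidence, in either direction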;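 further: slope of fluorescence ratio to pre-addition baseline per second over 15 to 24 s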); details: thallium flux BTC fluorescence, at 10 µM, actives lie on both sides
[9] = inhibitors of larval lipid processing in zebrafish, primary screen, whole organism, PED6 fluorescence, gall bladder and intestine (AID 686;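 active means a full or partial loss of lipid-probe fluorescence in the fish gall bladder, intestine or both, judged by eye; inactive means no fluorescence loss, or compound toxic to the fish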;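 further: larvae 5 to 7 days old with five fish per well; signal comes from phospholipase A2 cleavage of quenched PED6 carried via bile; overnight exposure to compound and PED6 before scoring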); details: Zebrafish larvae PED6 lipid processing, fluorescence scoring
[10] = inhibitors of Chlamydomonas gravitaxis, primary screen, whole organism, Chlamydomonas reinhardtii, WT vs cilia-less mutant, absorbance, 96-well (AID 463189); details: OD600 absorbance, 2 days, at 10 µM, stronger effect = higher value;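 further: 0% = wild type cc124 cells in DMSO and 100% = ciliumless bld1 mutant cells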
[11] = inhibitors of Sendai virus-induced IRF3 signaling, primary screen, TLR/RLR signaling modifier project, cell-based, Sendai virus stimulus, luciferase, 10K MLSCN set (AID 602276;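 active means inhibition at or above 50% at 10 µM; inactive means inhibition below 50%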;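 further: firefly luciferase from ISG56 promoter only with Renilla not read in this screen; 0% = Sendai virus plus DMSO and 100% = medium plus DMSO without virus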); details: HEK293 RL24 IRF3 luciferase reporter, at 10 µM, stronger effect = higher value
[12] = inhibitors of poly I:C-induced TLR3 signaling, primary screen, cell-based, poly I:C stimulus, luciferase, 10K MLSCN set (AID 602277;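 active means inhibition of the reporter signal at or above 50%; inactive means inhibition below 50%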); details: HEK293-TLR3 RL24 IRF3 luciferase reporter, at 10 µM, stronger effect = higher value
[13] = measured here: cell density z-score
[14] = measured here: nuclear c-Myc green intensity z-score
[15] = measured here: nuclear pErk red intensity z-score, stronger effect = higher value
[16] = measured here: cell density z-score, cells stimulated with TPA for 15 min
[17] = measured here: nuclear c-Myc green intensity z-score, cells stimulated with TPA for 15 min
[18] = measured here: nuclear pErk red intensity z-score, stronger effect = higher value, cells stimulated with TPA for 15 min

Voltage-gated potassium channel subunit beta-2 (Rattus norvegicus), sequence (P62483 whole entry, looked up): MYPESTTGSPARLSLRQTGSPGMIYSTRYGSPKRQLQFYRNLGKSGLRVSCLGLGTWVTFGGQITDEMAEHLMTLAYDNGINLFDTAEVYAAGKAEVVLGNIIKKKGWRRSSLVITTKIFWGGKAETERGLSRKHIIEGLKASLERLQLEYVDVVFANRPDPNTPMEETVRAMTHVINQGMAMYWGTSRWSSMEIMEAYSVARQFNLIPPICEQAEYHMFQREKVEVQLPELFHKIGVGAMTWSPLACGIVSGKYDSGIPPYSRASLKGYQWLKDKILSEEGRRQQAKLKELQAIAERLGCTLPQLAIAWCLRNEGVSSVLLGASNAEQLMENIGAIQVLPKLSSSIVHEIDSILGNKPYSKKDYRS
Alpha-2C adrenergic receptor (Homo sapiens), sequence (P18825 whole entry, looked up): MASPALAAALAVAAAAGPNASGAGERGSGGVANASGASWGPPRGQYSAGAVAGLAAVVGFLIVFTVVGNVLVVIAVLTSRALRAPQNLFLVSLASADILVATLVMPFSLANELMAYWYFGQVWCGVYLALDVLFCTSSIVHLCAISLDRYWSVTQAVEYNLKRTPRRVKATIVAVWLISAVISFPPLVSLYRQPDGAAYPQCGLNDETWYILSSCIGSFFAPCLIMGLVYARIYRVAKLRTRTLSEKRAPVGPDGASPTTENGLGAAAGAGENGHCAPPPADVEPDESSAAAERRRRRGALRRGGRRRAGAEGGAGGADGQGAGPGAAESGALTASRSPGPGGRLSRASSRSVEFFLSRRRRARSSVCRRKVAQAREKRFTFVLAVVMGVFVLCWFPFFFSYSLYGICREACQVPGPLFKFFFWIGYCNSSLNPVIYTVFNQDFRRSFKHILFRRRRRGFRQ
Dual specificity protein phosphatase 6 (Homo sapiens), sequence (Q16828 whole entry, looked up): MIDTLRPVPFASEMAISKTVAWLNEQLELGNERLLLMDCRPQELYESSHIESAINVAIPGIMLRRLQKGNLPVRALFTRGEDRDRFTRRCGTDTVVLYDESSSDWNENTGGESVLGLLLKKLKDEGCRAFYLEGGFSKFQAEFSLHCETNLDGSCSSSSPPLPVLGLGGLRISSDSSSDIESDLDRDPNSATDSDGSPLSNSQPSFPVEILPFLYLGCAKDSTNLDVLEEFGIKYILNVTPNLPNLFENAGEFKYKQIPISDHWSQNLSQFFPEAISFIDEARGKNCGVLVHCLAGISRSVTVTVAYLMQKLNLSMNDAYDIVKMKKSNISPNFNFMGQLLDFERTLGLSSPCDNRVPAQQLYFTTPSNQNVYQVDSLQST

| Structure (SMILES) | cell count [1] | inhibition [1] | inhibition of aggregation [2] | nuclei count [2] | inhibition [3] | nuclei count [3] | z-score [4, 13] | z-score [4, 14] | z-score [4, 15] | inhibition [5] | fluorescence slope [6] | NADPH fluorescence slope [7] | slope [8] | outcome [9] | inhibition [10] | inhibition [11] | inhibition [12] | z-score [4, 16] | z-score [4, 17] | z-score [4, 18] |
| --- | --- | --- | --- | --- | --- | --- | --- | --- | --- | --- | --- | --- | --- | --- | --- | --- | --- | --- | --- | --- |
| CN(C)[C@@H]1C(=O)C(C(N)=O)=C(O)[C@@]2(O)C(=O)C3=C(O)c4c(O)ccc(Cl)c4[C@@](C)(O)C3C[C@@H]12 (stereo partly drawn) | 634 | -1.6% (inactive) | 76.3% (active) | 102% | -43.7% (inactive) | 123% | -1.02 | 0.954 | -0.997 | 21.2% (inactive) | -0.468 (inactive) | -6.5e-07 (inactive) | 0.00588 (inactive) | inactive | 51.9% (active) | 23% (inactive) | 44.9% (inactive) |  |  |  |
| CCOc1ccc(-n2c(O)c(C=NCCN3CCNCC3)c(=O)[nH]c2=O)cc1 | 537 | 3.2% (inactive) | -17.4% (inactive) | 96.7% | -38.9% (inactive) | 144% | -0.956 | -1.36 | 0.949 | -4.7% (inactive) | -0.351 (inactive) | -8.4e-06 (inactive) | 0.00537 (inactive) | inactive | 8.26% (inactive) | 14.4% (inactive) | 22.5% (inactive) |  |  |  |
| CN1CCC(OC(=O)C2c3ccccc3Oc3ccccc32)CC1 | 593 | -3.3% (inactive) | -33.4% (inactive) | 104% | -38.4% (inactive) | 143% | -1.82 | 0.811 | -0.439 | -3.5% (inactive) | -0.316 (inactive) | 1.2e-05 (inactive) | 0.0042 (inactive) | inactive | 11.4% (inactive) | 7.89% (inactive) | 12.3% (inactive) |  |  |  |
| C[C@H]1CCCC(=O)CCCCCc2cc(O)cc(O)c2C(=O)O1 | 593 | -6.9% (inactive) | 2.6% (inactive) | 82.4% | -84.5% (inactive) | 116% | 1.09 | -0.366 | -0.0362 | 29.1% (inactive) | -0.439 (inactive) | 2.4e-05 (inactive) | 0.00367 (inactive) | inactive | -7.02% (inactive) | -0.827% (inactive) | 16.9% (inactive) |  |  |  |
| CN(C)[C@@H]1C(=O)C(C(N)=O)=C(O)[C@@]2(O)C(=O)C3=C(O)c4c(O)cccc4[C@@](C)(O)[C@H]3C[C@@H]12 | 668 | 5.4% (inactive) | 72.1% (active) | 99.1% | -85.3% (inactive) | 113% | -0.618 | -0.0358 | -1.49 | 21.2% (inactive) | -0.433 (inactive) | -5.8e-05 (inactive) | 0.00553 (inactive) | inactive | 22.3% (inactive) | 10.4% (inactive) | 33.9% (inactive) |  |  |  |
| COP(=O)(OC)C(O)C(Cl)(Cl)Cl (stereo not drawn) | 659 | 4.7% (inactive) | -21.7% (inactive) | 104% | -58.1% (inactive) | 126% | -0.465 | 1.59 | 0.972 | 23.4% (inactive) | -0.462 (inactive) | -6e-05 (inactive) | 0.00473 (inactive) | inactive | 12.4% (inactive) | 17.5% (inactive) | 39.8% (inactive) |  |  |  |
| O=c1[nH]c2ccccc2n1C1CCN(CCCC(c2ccc(F)cc2)c2ccc(F)cc2)CC1 | 544 | -2.2% (inactive) |  |  | -26.6% (inactive) | 108% | -0.698 | 0.151 | -0.248 | 5.42% (inactive) | -0.556 (inactive) | -6.4e-05 (inactive) | 0.00493 (inactive) | inactive | -5.72% (inactive) and -16.1% (inactive) | 18.5% (inactive) | 10.5% (inactive) |  |  |  |
| C#CCN(C)C(C)Cc1ccccc1 (stereo not drawn) | 624 | -1.1% (inactive) | 13.6% (inactive) | 96.7% | -90.1% (inactive) | 124% | -0.521 | 1.36 | 0.296 | 8% (inactive) | -0.447 (inactive) | -7.1e-05 (inactive) | 0.00486 (inactive) | inactive | 10.4% (inactive) | 16.5% (inactive) | 40.6% (inactive) |  |  |  |
| C=CCn1c(O)c(C=NCCN(C)C)c(=O)[nH]c1=O | 342 | -5% (inactive) | -0.9% (inactive) | 97.7% | 9.5% (inactive) | 97.2% | 0.486 | -0.511 | -0.0175 | 19.3% (inactive) | -0.462 (inactive) | -0.000118 (inactive) | 0.00873 (inactive) | inactive | -19.1% (inactive) | -1.86% (inactive) | -11.3% (inactive) |  |  |  |
| C[C@H]1OC[C@@H](C[N+](C)(C)C)O1 | 534 | -2.2% (inactive) | 21% (inactive) | 93.2% | -83.7% (inactive) | 112% | 0.485 | 0.998 | -0.857 | 16.8% (inactive) | -0.458 (inactive) | -5.9e-05 (inactive) | 0.0176 (active) | inactive | -2.33% (inactive) and 9.97% (inactive) | 1.89% (inactive) | 50.9% (active) |  |  |  |
| CN1CCN(C(=O)OC2c3nccnc3C(=O)N2c2ccc(Cl)cn2)CC1 (stereo not drawn) | 563 | -7.6% (inactive) | -7% (inactive) | 109% | -132% (inactive) | 114% | -0.576 | -1.54 | 0.116 | 3.45% (inactive) | -0.501 (inactive) | -7.3e-05 (inactive) | 0.00689 (inactive) | inactive | 4.29% (inactive) and -9.06% (inactive) | 15.5% (inactive) | 43.6% (inactive) |  |  |  |
| CN1CCc2nc3sc(C#N)c(N)c3c(-c3cccs3)c2C1 | 596 | -16.8% (inactive) |  |  | -65% (inactive) | 165% | 0.586 | -0.275 | 0.463 | 6.51% (inactive) | -0.362 (inactive) | -6e-05 (inactive) | 0.00412 (inactive) | inactive | -2.74% (inactive) |  |  |  |  |  |
| Clc1ccc(COC(Cn2ccnc2)c2ccc(Cl)cc2Cl)cc1 (stereo not drawn) | 571 | -2% [at 2 µM, stronger effect = higher value, 0% TNFa-plus-vehicle, 100% no-TNFa wells] (inactive) | -19.8% (inactive) | 61.4% | -14.8% (inactive) | 106% |  |  |  | 13.3% [cells stimulated with TPA for 15 min] (inactive) | -0.51 (inactive) | 4.6e-06 (inactive) | 0.00388 (inactive) | inactive; toxic [screened at 20 µM (by protocol)] | 41.7% (inactive) | 22.8% (inactive) | 32.2% (inactive) | 0.542 | 1.67 | -0.914 |
| Clc1ccc(COC(Cn2ccnc2)c2ccc(Cl)cc2Cl)c(Cl)c1 (stereo not drawn) | 692 | -0.4% [at 2 µM, stronger effect = higher value, 0% TNFa-plus-vehicle, 100% no-TNFa wells] (inactive) |  |  | -73.1% (inactive) | 144% |  |  |  | 31.1% [cells stimulated with TPA for 15 min] (inactive) | -0.515 (inactive) | -3.4e-05 (inactive) | 0.00694 (inactive) | inactive; toxic [screened at 20 µM (by protocol)] | 36.1% (inactive) | 15.4% (inactive) | 32.2% (inactive) | -0.0883 | 1.51 | -0.416 |
| [N-]=[N+]=CC(=O)OC[C@H](N)C(=O)O | 594 | -4% (inactive) | -0.4% (inactive) | 104% | -25.7% (inactive) | 133% | -0.1 | -0.513 | -0.992 | 25.1% (inactive) | -0.53 (inactive) | 2.4e-05 (inactive) | 0.00503 (inactive) | inactive | -8.35% (inactive) | 16.7% (inactive) | 21.9% (inactive) |  |  |  |
| CCOC(=O)c1cc2c(cn1)[nH]c1ccccc12 | 594 | -2.5% (inactive) | 2% (inactive) | 102% | -12.8% (inactive) | 110% | -0.332 | -1.06 | -1.1 | 1.48% (inactive) | -0.368 (inactive) | 7.4e-07 (inactive) | 0.00544 (inactive) | inactive | -6.97% (inactive) | -4.33% (inactive) | -27.3% (inactive) |  |  |  |
| c1ccc2c(c1)[nH]c1cnccc12 | 584 | -5.4% (inactive) | -8.3% (inactive) | 86.9% | -52.4% (inactive) | 113% | 0.863 | -0.369 | 0.512 | -10.4% (inactive) | -0.166 (active) | 2.2e-05 (inactive) | 0.00469 (inactive) | inactive | 6.75% (inactive) | 2.27% (inactive) | 16.3% (inactive) |  |  |  |
| COc1ccc(C(=O)N2CCCC2=O)cc1 | 667 | 2.2% (inactive) | 11.2% (inactive) | 104% | -40.5% (inactive) | 108% | 0.0379 | -0.632 | 1.58 | 19% (inactive) | -0.52 (inactive) | -4.5e-05 (inactive) | 0.00436 (inactive) | inactive | 6.16% (inactive) and 14.6% (inactive) | 13.2% (inactive) | 20.9% (inactive) |  |  |  |
